Potency and outcome data for 7 compounds are collected here from PubChem BioAssay (Tox21).

Experiment [1] in a line: qHTS assay to test for compound auto fluorescence at 535 nm (green) in HEK293 cells (AID 720680). Further: potency means the concentration at half of the fitted maximal effect.
Experiment [2] can be described thus: qHTS assay to test for compound auto fluorescence at 460 nm (blue) in HEK293 cell free culture (AID 720681). The essentials:
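Blue fluorescence (Ex 405/Em 460 nm, triamterene-equivalent) was read immediately after pin transfer of compound or DMSO into medium (DMEM, 10% FBS) without cells.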

A short description of experiment [3]: qHTS assay to test for compound auto fluorescence at 535 nm (green) in HEK293 cell free culture (AID 720682). Further: potency means the concentration at half of the fitted maximal effect. Put shortly:
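No cells present: wells hold DMEM supplemented with 10% FBS, into which compound or vehicle is pinned. Green emission is then recorded (485 nm excitation, 535 nm emission) and scaled to fluorescein.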

A short description of experiment [4]: qHTS assay to test for compound auto fluorescence at 590 nm (red) in HEK293 cell free culture (AID 720683). Put shortly: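 Red-channel autofluorescence of compounds in culture medium (DMEM, 10% FBS), no cells, measured at 540/590 nm. Rose Bengal sodium is the reference fluorophore for equivalence.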
Experiment [5] in a line: qHTS assay to test for compound auto fluorescence at 590 nm (red) in HepG2 cell free culture (AID 720684). The essentials:
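Plate contents were MEM with 10% FBS plus test compound or DMSO, no cells. Fluorescence was recorded with 540 nm excitation and 590 nm emission.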

A short description of experiment [6]: qHTS assay to test for compound auto fluorescence at 460 nm (blue) in HepG2 cell free culture (AID 720685). The essentials: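 Compound (23 nL) or DMSO pinned into cell-free MEM with 10% FBS; blue fluorescence read at 405/460 nm excitation/emission, expressed as auto-fluorescence equivalency to triamterene.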
The nature of experiment [7]: qHTS assay to test for compound auto fluorescence at 535 nm (green) in HepG2 cell free culture (AID 720686). Further: potency means the concentration at half of the fitted maximal effect.
Experiment [8] is described as follows: qHTS assay to test for compound auto fluorescence at 460 nm (blue) in HepG2 cells (AID 720687). The essentials: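 Blue-channel autofluorescence (Ex/Em 405/460 nm, triamterene-equivalent) was measured after 1 hr compound exposure at 37 C, 5% CO2. Cells were HepG2, plated overnight at 37 C in MEM plus 10% FBS.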
The target of experiment [9] is Glucocorticoid receptor (Homo sapiens) (UniProt P04150). The experiment in a line: qHTS assay to identify small molecule agonists of the glucocorticoid receptor (GR) signaling pathway (AID 720691; active means well fitted activation curve with a large enough effect in the signal ratio in the repeat runs, not every such curve was filed as active; the % refers to the signal ratio). Put shortly:
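Agonist mode in a HeLa line carrying a GRE-controlled beta-lactamase reporter. Compounds act for 18 h at 37 C before a 2 h room-temperature FRET substrate step and fluorescence reading.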

For experiment [10] the target is unchanged. The experiment in a line: qHTS assay to identify small molecule antagonists of the glucocorticoid receptor (GR) signaling pathway (AID 720692; active means well fitted inhibition curve with a large enough effect in the signal ratio in the repeat runs, not every such curve was filed as active; the % refers to the signal ratio; further: potency means the concentration at half of the fitted maximal effect). The essentials: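 Cells plated, rested 4 h at 37 C/5% CO2; compounds in DMSO pin-transferred; dexamethasone added to 5 nM final; 18 h at 37 C; B/G FRET substrate added, 2 h room temperature; fluorescence measured.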

The nature of experiment [11]: qHTS assay for identifying genotoxic compounds that show differential cytotoxicity against isogenic chicken DT40 cell lines with known DNA damage response pathways - wild type cell line (AID 743012). Further: nearly all actives have a fitted effect of over 60% in size. Further: potency means the concentration at half of the fitted maximal effect. The essentials:
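Cells (DT40 wild type, 300/well) are treated with DMSO-dissolved compounds after a ~0.5 h pre-incubation and kept 40 h at 37 C/5% CO2. Viability is then measured by CellTiter-Glo luminescence following 30 min at room temperature.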

Experiment [12] can be described thus: qHTS assay for identifying genotoxic compounds that show differential cytotoxicity against isogenic chicken DT40 cell lines with known DNA damage response pathways - Rev3 mutant cell line (AID 743014). Further: nearly all actives have a fitted effect of over 55% in size. Further: potency means the concentration at half of the fitted maximal effect.
A short description of experiment [13]: qHTS assay for identifying genotoxic compounds that show differential cytotoxicity against isogenic chicken DT40 cell lines with known DNA damage response pathways - Rad54/Ku70 mutant cell line (AID 743015). Further: nearly all actives have a fitted effect of over 60% in size. Further: potency means the concentration at half of the fitted maximal effect.
Experiment [14] can be described thus: qHTS assay to identify small molecule antagonists of the androgen receptor (AR) signaling pathway - cell viability counter screen (AID 743033; further: nearly all actives have a fitted effect of over 45% in size; further: potency means the concentration at half of the fitted maximal effect).
The nature of experiment [15]: qHTS assay to identify small molecule antagonists of the androgen receptor (AR) signaling pathway using the MDA cell line - cell viability counter screen (AID 743041; further: nearly all actives have a fitted effect of over 45% in size). Put shortly: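 R1881-driven MDA-kb2 AR-luc cells, 3,000/well, were dosed with library compounds for 16 h; cell health came from CellTiter-Fluor fluorescence in the reporter wells.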
Experiment [16] addresses Androgen receptor (Homo sapiens) (UniProt P10275). The experiment in a line: qHTS assay to identify small molecule antagonists of the androgen receptor (AR) signaling pathway (AID 743035; active means well fitted inhibition curve with a large enough effect in the signal ratio in the repeat runs, not every such curve was filed as active; the % refers to the signal ratio). Put shortly: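 Antagonism is scored as loss of R1881-driven beta-lactamase reporter expression in HEK293 cells carrying the reporter under a UAS element, after 16 h co-treatment at 37C and a 2 h room-temperature FRET substrate read.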

The target is the same in experiment [17]. The experiment in a line: qHTS assay to identify small molecule agonists of the androgen receptor (AR) signaling pathway (AID 743036; active means well fitted activation curve with a large enough effect in the signal ratio in the repeat runs, with a control signal flat, not every such curve was filed as active; the % refers to the signal ratio). Put shortly: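 Quantitative HTS of the Tox21 10K library in HEK293 cells bearing a stably integrated UAS-controlled beta-lactamase reporter. Compound exposure lasted 16 h at 37C. Reporter activity was detected by FRET substrate fluorescence after 2 h at room temperature.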

The target is the same in experiment [18]. The experiment in a line: qHTS assay to identify small molecule agonists of the androgen receptor (AR) signaling pathway using the MDA cell line (AID 743040; further: nearly all actives have a fitted effect of over 20% in size). Put shortly:
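After a 5 h incubation at 37C and 0% CO2, MDA-kb2 reporter cells were dosed with compounds in DMSO and kept 16 h under the same conditions. Luciferase activity was then read as luminescence with ONE-Glo.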

Experiment [19] has the same target. The experiment in a line: qHTS assay to identify small molecule antagonists of the androgen receptor (AR) signaling pathway using the MDA cell line (AID 743042; further: nearly all actives have a fitted effect of over 55% in size). Put shortly:
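Antagonist mode: compounds plus R1881 agonist added to MDA-kb2 AR-luc cells, incubated 16 h at 37C. Luciferase reporter luminescence quantified, with multiplexed CellTiter-Fluor readout for cell viability.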

Experiment [20] is described as follows: qHTS assay to identify small molecule antagonists of the glucocorticoid receptor (GR) signaling pathway - cell viability counter screen (AID 720693). Further: nearly all actives have a fitted effect of over 55% in size.

Several values for one entry are separate records, joined by “and”; a condition that tells them apart may be missing. Equal values may be shown once. Records with an inconclusive call do not appear. A structure can be active in one record and inactive in another. Activity calls are given as the source filed them. Unless noted, the call rests on the fitted dose curve; in most records, active means well fitted curve in the direction sought with a large enough effect in the repeat runs; inconclusive means weak or mixed curves; inactive means no such curve, though single readings can be large; an effect the other way counts as inactive or inconclusive.
On the % scale 0 is the no-effect control and ±100 the full control effect; tags describe the fitted curve by direction and shape or compound fluorescence and quenching.

Chain of Androgen receptor (Homo sapiens) (P10275 whole entry, looked up): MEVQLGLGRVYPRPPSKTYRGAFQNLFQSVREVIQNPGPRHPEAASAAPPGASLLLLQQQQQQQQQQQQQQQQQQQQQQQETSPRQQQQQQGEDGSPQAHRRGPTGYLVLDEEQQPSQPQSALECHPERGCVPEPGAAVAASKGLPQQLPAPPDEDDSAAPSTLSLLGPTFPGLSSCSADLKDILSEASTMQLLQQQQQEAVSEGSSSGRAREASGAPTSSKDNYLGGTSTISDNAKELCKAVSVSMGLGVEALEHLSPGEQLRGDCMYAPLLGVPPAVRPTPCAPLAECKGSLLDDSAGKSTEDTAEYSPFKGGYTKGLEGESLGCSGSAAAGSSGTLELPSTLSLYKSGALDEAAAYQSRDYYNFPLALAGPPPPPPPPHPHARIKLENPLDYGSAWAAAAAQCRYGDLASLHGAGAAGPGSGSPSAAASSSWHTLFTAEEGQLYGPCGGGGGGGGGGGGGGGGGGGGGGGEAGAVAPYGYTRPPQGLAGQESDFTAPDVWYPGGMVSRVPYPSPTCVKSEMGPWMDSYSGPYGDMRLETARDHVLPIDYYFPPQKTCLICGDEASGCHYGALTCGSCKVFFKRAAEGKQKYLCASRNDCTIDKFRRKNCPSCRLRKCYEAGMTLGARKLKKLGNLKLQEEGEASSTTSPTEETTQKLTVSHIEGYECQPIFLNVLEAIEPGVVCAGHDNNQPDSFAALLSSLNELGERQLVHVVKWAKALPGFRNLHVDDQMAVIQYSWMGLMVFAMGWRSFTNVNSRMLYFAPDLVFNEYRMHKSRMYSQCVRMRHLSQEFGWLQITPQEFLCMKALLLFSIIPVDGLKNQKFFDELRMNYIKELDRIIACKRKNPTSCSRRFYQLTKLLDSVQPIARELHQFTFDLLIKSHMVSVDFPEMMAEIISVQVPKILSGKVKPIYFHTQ
Chain of Glucocorticoid receptor (Homo sapiens) (P04150 whole entry, looked up): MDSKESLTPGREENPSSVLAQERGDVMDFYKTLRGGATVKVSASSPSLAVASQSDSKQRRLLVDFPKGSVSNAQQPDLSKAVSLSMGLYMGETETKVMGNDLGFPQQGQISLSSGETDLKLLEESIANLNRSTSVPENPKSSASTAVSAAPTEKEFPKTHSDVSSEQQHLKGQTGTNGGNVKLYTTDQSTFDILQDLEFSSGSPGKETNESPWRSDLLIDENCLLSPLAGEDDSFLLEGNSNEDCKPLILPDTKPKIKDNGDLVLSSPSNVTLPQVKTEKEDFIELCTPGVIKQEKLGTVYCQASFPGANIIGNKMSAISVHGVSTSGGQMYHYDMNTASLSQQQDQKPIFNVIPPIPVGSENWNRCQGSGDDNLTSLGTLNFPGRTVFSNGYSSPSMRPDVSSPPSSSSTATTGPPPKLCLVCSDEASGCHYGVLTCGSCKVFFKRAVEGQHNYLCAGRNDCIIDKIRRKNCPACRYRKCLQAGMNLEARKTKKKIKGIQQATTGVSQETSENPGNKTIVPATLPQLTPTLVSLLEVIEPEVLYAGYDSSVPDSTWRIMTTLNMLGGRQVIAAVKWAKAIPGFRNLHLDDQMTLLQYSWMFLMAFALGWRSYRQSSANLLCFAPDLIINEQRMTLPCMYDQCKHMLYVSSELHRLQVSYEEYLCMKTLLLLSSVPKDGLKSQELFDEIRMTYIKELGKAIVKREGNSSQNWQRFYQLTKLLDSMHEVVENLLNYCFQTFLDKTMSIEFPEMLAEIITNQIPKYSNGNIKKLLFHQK

In the case of `CCCCC(CC)COC(=O)c1ccc(N(C)C)cc1` (stereo not drawn), the Potency entry in [1], in experiment [3], in [4], in experiment [5], in [7] and in [9] was “inactive” in each case. The Potency result in experiment [10], in [11], in experiment [14] and in [15] was “inactive” each time. The call in [2], in [6] and in [8] was inactive. The Potency result is “inactive and 54.5 µM (active)” in [12]; “inactive and 43.3 µM (active)” in [13].

For `C=C(C)C(=O)OCCOC(=O)C(=C)C`, the Potency entry in [1], in [3], in experiment [4], in [5], in experiment [7] and in experiment [9] was “inactive” throughout. Also, the Potency entry in [10], in experiment [11], in experiment [12], in experiment [13], in [14] and in experiment [16] was “inactive” each time. Besides, the Potency result in experiment [18], in experiment [15] and in [19] was “inactive” each time. In addition, the outcome in [2], in [6], in [8] and in experiment [17] was inactive.

`C[C@]12CC[C@H]3[C@@H](CCC4=CC(=O)CC[C@@]43C)[C@@H]1CC[C@@H]2C(=O)CO`: the Potency entry in experiment [1], in experiment [3], in [4], in experiment [5], in experiment [7] and in experiment [9] was “inactive” in each case. For the same compound, the Potency result in experiment [14] and in experiment [15] was “inactive” throughout. Further, the compound was classed as inactive in [2], in [6] and in experiment [8]. Also, the Potency in experiment [10] was 811 nM (active) and 977 nM (active); in [11] it was 6.86 µM (active); in experiment [12], 9.69 µM (active); in experiment [13], 8.63 µM (active).

On to `Cc1cc2nc3c(=O)[nH]c(=O)nc-3n(C[C@H](O)[C@H](O)[C@H](O)CO)c2cc1C`, for which the Potency in experiment [1] was 35.5 µM [fluorescent] (active) [middle of 4 runs]; in experiment [3], 31.6 µM [fluorescent] (active) [middle of 4 runs]; in [7], 17.8 µM [fluorescent] (active) and 39.8 µM [fluorescent] (active) and 35.5 µM [fluorescent] (active); in experiment [13], 18.8 µM (active) and inactive. Moreover, the compound was classed as inactive in experiment [2], in experiment [6] and in [8]. Further, the Potency entry in [4], in [5], in experiment [9], in experiment [20], in [11] and in [12] was “inactive” each time. For the same compound, the Potency entry in experiment [14] is “inactive”.

Consider `CCCCNS(=O)(=O)c1ccccc1`, for which the Potency entry in [1], in experiment [3], in experiment [4], in experiment [5], in [7] and in [9] was “inactive” in each case. For the same compound, the Potency entry in experiment [10], in experiment [11], in [12], in experiment [13] and in experiment [14] was “inactive” in each case. Further, the outcome in experiment [2], in [6] and in experiment [8] was inactive.

`COc1c(Cl)c(Cl)c(Cl)c(Cl)c1Cl`: the Potency result in [1], in experiment [3], in experiment [4], in experiment [5], in experiment [7] and in experiment [9] was “inactive” in each case. In addition, the Potency entry in [10], in [20], in experiment [11], in experiment [12], in experiment [13] and in experiment [14] was “inactive” throughout. Besides, the Potency entry in experiment [15] is “inactive”. In addition, the outcome in experiment [2], in experiment [6] and in [8] was inactive.

On to `S=C(NC1CCCCC1)NC1CCCCC1`, for which the Potency entry in experiment [1], in experiment [3], in experiment [4], in experiment [5], in experiment [7] and in [9] was “inactive” in each case. For the same compound, the Potency result in [10], in experiment [11] and in experiment [15] was “inactive” in each case. In addition, the outcome in [2], in [6] and in [8] was inactive. For the same compound, the Potency result in [12] is “inactive and 61.1 µM (active)”; in experiment [13], “inactive and 61.1 µM (active)”; in experiment [14] it was 19.1 µM (active).
